Common to all, as to experiment: DAPPL (digital affinity profiling via proximity ligation, sequencing); 10 mM Tris-HCl pH 7.5, 50 mM NaCl, 1 mM DTT, 4% glycerol, room temperature, 30 min; GST-TFs on glutathione beads, 16-mer random dsDNA library, 0.1% formaldehyde crosslink after washing; high values mean tight binding
Assay [1] has as its target T1, FEV (Homo sapiens, UniProt Q99581 1-238).
T1 sequence: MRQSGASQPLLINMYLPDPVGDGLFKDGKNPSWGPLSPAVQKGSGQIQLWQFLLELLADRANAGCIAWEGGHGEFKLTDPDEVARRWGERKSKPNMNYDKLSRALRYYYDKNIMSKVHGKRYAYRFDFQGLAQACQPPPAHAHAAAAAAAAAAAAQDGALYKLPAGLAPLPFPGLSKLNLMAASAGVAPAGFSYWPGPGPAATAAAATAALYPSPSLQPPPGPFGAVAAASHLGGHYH
The note with it: protein: recombinant; tags: N-terminal GST; dsDNA, one strand shown. Put shortly: (§1)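 Each value of binding signal is a hexamer's read frequency for a factor divided by the same hexamer's frequency in the tag-only sample. Barcoded, bead-captured GST fusions of human transcription factors made in yeast were pooled with that sample and incubated with 200 nmole of a random double-stranded 16-mer DNA library in Tris/NaCl/DTT/glycerol buffer at room temperature for 30 min. Washing, 0.1% formaldehyde crosslinking, proximity ligation, PCR and Illumina NextSeq500 sequencing followed.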

Assay [2] addresses ETV5 (Homo sapiens, UniProt P41161 1-510). To be noted: protein: recombinant; tags: N-terminal GST; dsDNA, one strand shown. The procedure, abridged:
as §1

The target in assay [3] is HSF1 (Homo sapiens, UniProt Q00613 1-529). The note with it: protein: recombinant; tags: N-terminal GST; chain copies: 3; dsDNA, one strand shown. Put shortly: as §1
HSF1, sequence (Q00613 whole entry): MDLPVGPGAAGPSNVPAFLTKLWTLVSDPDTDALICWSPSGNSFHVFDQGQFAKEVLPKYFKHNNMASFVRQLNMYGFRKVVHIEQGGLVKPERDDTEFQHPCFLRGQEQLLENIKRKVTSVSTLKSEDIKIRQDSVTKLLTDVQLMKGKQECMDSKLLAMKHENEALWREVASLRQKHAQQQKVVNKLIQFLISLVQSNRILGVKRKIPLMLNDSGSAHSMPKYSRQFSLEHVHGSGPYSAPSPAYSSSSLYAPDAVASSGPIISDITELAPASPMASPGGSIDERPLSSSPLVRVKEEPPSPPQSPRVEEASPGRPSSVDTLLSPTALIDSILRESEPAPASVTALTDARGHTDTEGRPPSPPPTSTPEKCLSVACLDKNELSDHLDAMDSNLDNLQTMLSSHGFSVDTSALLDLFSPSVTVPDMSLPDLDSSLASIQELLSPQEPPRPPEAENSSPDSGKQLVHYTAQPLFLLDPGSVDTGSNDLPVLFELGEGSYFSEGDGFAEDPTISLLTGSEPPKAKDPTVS
Assay [4] deals with T2, SPIC (Homo sapiens, UniProt Q8N5J4 1-248).
T2 sequence: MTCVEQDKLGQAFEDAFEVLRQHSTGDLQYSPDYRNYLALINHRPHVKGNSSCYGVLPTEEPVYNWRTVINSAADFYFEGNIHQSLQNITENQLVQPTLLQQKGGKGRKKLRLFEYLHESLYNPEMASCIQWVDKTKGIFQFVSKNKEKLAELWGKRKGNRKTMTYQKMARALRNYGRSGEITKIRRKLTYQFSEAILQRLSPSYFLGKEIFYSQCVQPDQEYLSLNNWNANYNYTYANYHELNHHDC
To be noted: protein: recombinant; tags: N-terminal GST; dsDNA, one strand shown. Put shortly: as §1

The target of assay [5] is ELF4 (Homo sapiens, UniProt Q99607 1-663). To be noted: protein: recombinant; tags: N-terminal GST; dsDNA, one strand shown. The procedure, abridged:
as §1

Assay [6] has as its target T3, ELK4 (Homo sapiens, UniProt P28324-2 1-405).
T3 sequence: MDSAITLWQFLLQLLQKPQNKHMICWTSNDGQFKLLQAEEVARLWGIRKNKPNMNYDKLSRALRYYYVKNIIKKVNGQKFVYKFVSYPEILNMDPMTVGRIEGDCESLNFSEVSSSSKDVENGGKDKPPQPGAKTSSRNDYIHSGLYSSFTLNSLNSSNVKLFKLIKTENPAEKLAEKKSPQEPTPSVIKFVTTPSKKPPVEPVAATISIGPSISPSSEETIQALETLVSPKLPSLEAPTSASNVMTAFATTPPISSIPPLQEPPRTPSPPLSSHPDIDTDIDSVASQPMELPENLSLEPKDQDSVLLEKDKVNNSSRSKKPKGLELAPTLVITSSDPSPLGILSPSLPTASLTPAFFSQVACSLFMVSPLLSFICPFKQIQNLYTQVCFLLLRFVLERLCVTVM
The note with it: protein: recombinant; tags: N-terminal GST; dsDNA, one strand shown. The procedure, abridged:
as §1

In assay [7] the target is T4, ETV2 (Homo sapiens, UniProt O00321 1-342).
T4 sequence: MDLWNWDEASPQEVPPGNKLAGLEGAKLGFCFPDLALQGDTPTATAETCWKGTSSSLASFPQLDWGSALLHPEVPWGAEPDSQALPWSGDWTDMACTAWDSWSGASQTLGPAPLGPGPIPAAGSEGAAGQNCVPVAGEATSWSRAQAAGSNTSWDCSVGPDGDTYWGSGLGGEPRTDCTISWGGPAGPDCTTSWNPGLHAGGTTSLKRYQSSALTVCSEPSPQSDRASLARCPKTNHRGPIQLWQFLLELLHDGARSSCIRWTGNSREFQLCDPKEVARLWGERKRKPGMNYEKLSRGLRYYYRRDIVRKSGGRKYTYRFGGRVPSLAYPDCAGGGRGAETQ
To be noted: protein: recombinant; tags: N-terminal GST; dsDNA, one strand shown. Put shortly: as §1

In assay [8] the target is T5, ELF3 (Homo sapiens, UniProt P78545 1-371).
T5 sequence: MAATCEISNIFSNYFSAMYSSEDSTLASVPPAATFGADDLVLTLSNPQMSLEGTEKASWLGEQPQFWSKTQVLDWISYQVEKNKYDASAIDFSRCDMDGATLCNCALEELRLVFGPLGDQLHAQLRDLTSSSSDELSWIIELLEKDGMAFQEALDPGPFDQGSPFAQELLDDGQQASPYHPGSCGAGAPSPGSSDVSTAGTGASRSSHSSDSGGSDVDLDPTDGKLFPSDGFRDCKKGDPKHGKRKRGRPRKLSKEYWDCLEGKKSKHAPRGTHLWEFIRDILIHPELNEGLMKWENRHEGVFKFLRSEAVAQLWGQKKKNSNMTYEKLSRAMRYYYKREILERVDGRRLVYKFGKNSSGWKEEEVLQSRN
To be noted: protein: recombinant; tags: N-terminal GST; dsDNA, one strand shown. The procedure, abridged: as §1

Assay [9] concerns the target CRX (Homo sapiens, UniProt O43186 1-299). The note with it: protein: recombinant; tags: N-terminal GST; dsDNA, one strand shown. Put shortly: as §1
For assay [10], the target named is ETV1 (Homo sapiens, UniProt P50549 1-477). The note with it: protein: recombinant; tags: N-terminal GST; dsDNA, one strand shown. Put shortly: as §1
ETV1, sequence (P50549 whole entry): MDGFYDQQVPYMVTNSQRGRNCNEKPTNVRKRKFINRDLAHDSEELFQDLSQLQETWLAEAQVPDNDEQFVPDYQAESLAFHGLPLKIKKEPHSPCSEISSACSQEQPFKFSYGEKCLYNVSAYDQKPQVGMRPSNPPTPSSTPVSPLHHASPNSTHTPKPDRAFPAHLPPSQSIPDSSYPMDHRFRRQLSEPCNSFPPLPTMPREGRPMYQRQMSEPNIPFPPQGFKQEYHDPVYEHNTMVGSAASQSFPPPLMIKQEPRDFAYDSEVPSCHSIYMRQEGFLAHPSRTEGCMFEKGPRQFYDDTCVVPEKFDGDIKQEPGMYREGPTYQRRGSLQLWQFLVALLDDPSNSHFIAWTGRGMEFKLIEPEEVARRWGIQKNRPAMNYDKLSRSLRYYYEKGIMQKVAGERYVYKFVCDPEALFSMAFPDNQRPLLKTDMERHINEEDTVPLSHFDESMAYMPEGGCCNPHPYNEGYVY
Assay [11] deals with T6, ERF (Homo sapiens, UniProt P50548 1-548).
T6 sequence: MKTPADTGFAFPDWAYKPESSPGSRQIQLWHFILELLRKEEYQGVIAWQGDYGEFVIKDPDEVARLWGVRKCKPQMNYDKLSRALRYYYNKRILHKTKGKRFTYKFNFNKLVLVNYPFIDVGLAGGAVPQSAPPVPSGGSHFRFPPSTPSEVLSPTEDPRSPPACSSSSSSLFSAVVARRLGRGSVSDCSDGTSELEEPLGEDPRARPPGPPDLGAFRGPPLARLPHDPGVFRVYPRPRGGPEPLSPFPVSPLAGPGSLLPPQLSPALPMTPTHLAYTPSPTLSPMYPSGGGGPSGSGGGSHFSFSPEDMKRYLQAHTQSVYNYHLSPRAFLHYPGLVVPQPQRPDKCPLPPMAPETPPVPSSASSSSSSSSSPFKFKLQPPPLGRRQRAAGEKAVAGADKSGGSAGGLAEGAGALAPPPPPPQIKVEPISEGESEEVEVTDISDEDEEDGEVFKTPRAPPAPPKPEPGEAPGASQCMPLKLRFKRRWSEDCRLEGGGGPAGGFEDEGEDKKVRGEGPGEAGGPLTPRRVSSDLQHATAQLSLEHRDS
The note with it: protein: recombinant; tags: N-terminal GST; dsDNA, one strand shown. The procedure, abridged:
as §1

Assay [12] addresses T7, ETV3L (Homo sapiens, UniProt Q6ZN32 1-361).
T7 sequence: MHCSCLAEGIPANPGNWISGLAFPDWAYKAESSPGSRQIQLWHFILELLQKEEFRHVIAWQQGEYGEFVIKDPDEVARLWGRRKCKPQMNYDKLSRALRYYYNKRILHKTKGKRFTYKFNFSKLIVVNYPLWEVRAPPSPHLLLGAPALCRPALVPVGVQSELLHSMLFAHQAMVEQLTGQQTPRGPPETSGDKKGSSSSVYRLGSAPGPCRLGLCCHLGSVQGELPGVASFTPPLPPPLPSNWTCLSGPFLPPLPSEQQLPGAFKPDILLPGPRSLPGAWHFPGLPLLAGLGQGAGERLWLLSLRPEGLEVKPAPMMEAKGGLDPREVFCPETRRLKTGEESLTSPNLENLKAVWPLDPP
The note with it: protein: recombinant; tags: N-terminal GST; dsDNA, one strand shown. The procedure, abridged: as §1

In assay [13] the target is T8, ETS2 (Homo sapiens, UniProt P15036 1-469).
T8 sequence: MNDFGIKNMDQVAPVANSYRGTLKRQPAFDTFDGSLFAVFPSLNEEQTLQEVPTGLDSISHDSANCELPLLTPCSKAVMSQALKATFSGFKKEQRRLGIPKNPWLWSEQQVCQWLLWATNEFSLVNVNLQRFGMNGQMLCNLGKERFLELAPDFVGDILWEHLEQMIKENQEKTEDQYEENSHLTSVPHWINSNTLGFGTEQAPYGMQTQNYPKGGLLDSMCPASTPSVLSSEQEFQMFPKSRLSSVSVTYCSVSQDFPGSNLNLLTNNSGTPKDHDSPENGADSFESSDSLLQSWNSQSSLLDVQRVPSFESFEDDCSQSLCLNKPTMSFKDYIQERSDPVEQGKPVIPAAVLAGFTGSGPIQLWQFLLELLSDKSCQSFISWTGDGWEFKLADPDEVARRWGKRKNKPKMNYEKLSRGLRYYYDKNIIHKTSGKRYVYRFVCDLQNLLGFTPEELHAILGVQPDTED
To be noted: protein: recombinant; tags: N-terminal GST; dsDNA, one strand shown. Put shortly: as §1

Assay [14] has as its target T9, SPDEF (Homo sapiens, UniProt O95238 1-335).
T9 sequence: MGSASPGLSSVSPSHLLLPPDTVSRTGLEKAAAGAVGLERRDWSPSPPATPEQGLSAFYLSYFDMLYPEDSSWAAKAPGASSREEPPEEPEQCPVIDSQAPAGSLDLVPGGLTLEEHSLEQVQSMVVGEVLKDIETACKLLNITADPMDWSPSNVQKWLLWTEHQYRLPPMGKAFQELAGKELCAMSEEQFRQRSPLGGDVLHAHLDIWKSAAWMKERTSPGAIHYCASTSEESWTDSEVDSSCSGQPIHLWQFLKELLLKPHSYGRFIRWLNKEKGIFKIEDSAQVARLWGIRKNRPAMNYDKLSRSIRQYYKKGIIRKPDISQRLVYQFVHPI
To be noted: protein: recombinant; tags: N-terminal GST; dsDNA, one strand shown. Put shortly: as §1

Assay [15] deals with T10, ETV7 (Homo sapiens, UniProt Q9Y603 1-341).
T10 sequence: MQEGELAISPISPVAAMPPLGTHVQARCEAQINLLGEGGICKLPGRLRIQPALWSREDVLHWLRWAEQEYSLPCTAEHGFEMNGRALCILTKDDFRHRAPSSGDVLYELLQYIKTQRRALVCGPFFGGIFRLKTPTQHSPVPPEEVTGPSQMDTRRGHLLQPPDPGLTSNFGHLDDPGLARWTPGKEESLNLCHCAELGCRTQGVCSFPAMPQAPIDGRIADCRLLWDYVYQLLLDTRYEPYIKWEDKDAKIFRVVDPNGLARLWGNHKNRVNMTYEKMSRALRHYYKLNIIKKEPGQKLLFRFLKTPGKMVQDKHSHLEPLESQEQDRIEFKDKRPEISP
The note with it: protein: recombinant; tags: N-terminal GST; dsDNA, one strand shown. Put shortly: as §1

Assay [16] deals with T11, ELF5 (Homo sapiens, UniProt Q9UKW6-2 1-255).
T11 sequence: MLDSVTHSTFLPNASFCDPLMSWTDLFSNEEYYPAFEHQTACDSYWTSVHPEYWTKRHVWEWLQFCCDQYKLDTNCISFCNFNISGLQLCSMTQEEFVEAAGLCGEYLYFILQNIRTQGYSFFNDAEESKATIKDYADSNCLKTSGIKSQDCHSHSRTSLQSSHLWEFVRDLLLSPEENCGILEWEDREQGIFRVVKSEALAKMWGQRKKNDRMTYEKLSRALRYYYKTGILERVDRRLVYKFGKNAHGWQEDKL
The note with it: protein: recombinant; tags: N-terminal GST; dsDNA, one strand shown. Put shortly: as §1

The target of assay [17] is T12, ETV3 (Homo sapiens, UniProt P41162-2 1-143).
T12 sequence: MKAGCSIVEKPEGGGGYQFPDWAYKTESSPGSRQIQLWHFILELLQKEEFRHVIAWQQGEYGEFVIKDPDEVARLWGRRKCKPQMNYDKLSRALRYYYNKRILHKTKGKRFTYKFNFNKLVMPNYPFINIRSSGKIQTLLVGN
The note with it: protein: recombinant; tags: N-terminal GST; dsDNA, one strand shown. The procedure, abridged: as §1

Assay [18] has as its target ETV6 (Homo sapiens, UniProt P41212 1-452). The note with it: protein: recombinant; tags: N-terminal GST; dsDNA, one strand shown. The procedure, abridged:
as §1

ELF4, sequence (Q99607 whole entry): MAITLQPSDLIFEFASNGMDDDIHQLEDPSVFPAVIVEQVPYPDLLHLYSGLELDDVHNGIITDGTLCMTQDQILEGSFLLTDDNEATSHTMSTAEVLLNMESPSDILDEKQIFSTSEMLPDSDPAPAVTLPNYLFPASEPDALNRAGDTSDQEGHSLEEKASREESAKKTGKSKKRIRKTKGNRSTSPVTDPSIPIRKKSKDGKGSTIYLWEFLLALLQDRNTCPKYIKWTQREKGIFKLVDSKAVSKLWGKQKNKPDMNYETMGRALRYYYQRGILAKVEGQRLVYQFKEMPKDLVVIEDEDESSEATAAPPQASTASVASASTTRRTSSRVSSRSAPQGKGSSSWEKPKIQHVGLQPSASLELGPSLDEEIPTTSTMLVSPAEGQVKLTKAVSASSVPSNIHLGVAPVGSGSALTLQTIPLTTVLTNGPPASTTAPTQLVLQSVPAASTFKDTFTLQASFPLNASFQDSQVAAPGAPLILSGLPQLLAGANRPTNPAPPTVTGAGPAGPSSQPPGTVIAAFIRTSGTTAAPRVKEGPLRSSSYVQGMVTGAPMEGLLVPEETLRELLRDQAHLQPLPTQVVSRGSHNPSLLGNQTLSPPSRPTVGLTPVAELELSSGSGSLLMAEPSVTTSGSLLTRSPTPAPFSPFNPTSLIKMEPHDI
CRX, sequence (O43186 whole entry): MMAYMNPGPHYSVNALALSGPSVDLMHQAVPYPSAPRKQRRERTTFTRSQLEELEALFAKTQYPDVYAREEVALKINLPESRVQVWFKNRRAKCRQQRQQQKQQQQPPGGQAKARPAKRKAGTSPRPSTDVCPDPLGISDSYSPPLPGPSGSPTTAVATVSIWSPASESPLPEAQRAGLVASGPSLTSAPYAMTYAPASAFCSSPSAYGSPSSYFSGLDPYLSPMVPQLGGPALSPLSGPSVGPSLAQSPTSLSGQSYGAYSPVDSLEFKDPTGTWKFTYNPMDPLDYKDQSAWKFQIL
ETV5, sequence (P41161 whole entry): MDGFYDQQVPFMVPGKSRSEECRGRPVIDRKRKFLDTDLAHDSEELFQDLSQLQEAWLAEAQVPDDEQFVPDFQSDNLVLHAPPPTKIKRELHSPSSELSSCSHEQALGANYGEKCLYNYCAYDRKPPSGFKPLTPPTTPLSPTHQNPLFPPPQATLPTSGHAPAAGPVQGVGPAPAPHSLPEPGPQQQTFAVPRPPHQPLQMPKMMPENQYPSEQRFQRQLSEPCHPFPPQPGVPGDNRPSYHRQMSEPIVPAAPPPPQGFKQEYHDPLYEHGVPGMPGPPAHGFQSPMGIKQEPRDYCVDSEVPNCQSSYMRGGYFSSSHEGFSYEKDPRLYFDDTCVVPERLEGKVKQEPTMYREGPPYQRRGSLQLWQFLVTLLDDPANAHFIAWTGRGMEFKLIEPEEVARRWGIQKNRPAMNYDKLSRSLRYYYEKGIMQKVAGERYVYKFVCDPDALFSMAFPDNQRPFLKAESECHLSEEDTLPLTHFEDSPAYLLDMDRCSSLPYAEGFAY
ETV6, sequence (P41212 whole entry): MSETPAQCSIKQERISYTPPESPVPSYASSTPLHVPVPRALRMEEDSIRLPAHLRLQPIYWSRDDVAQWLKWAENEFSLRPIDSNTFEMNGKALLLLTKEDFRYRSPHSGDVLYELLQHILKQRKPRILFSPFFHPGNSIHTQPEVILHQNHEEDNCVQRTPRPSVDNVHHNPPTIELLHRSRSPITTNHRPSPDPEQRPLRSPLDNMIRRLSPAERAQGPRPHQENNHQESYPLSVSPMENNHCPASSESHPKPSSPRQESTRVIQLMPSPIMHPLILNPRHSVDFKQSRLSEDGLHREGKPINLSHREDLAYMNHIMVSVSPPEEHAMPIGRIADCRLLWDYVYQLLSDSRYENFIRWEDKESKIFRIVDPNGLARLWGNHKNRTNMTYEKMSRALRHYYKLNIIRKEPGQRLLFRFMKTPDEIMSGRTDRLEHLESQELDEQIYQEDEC

In the case of GAACTA, the binding signal in assay [1] is 1.25 fold enrichment (6-mer frequency, TF over GST control); in [2], 1.33 fold enrichment (6-mer frequency, TF over GST control); in [3] it was 1.32 fold enrichment (6-mer frequency, TF over GST control); in assay [4] it was 1.48 fold enrichment (6-mer frequency, TF over GST control); in assay [5], 1.21 fold enrichment (6-mer frequency, TF over GST control); in assay [6], 1.25 fold enrichment (6-mer frequency, TF over GST control). Besides, the binding signal in assay [7] was 1.31 fold enrichment (6-mer frequency, TF over GST control); in assay [8], 1.23 fold enrichment (6-mer frequency, TF over GST control); in assay [9], 1.13 fold enrichment (6-mer frequency, TF over GST control); in assay [10], 1.37 fold enrichment (6-mer frequency, TF over GST control); in [11], 1.25 fold enrichment (6-mer frequency, TF over GST control); in assay [12] it was 1.27 fold enrichment (6-mer frequency, TF over GST control). In addition, the binding signal in [13] is 1.33 fold enrichment (6-mer frequency, TF over GST control); in [14], 1.31 fold enrichment (6-mer frequency, TF over GST control); in [15], 1.3 fold enrichment (6-mer frequency, TF over GST control); in assay [16], 1.36 fold enrichment (6-mer frequency, TF over GST control); in assay [17], 1.34 fold enrichment (6-mer frequency, TF over GST control); in [18] it was 1.36 fold enrichment (6-mer frequency, TF over GST control).

(Values after PMC7862700, “An all-to-all approach to the identification of sequence-specific readers for epigenetic DNA modifications on cytosine”.)
